Test results from PubChem BioAssay (EPA / NIEHS).
Where “and” joins values, the source holds several entries; their conditions need not be identical. Equal entries are not always repeated. Records with an inconclusive call do not appear. Some structures have more than one record in an assay (separate samples or runs), and their calls can disagree. Calls of active or inactive are those of the source. Rule for the calls: active = hit-call score of the fitted dose curve at least 0.9, where 1 is the maximum; inconclusive = response in the unintended direction; inactive = score below 0.9.

Assays:
[1] = target: Estrogen receptor (Homo sapiens) + Estrogen receptor beta (Homo sapiens) (UniProt P03372+Q92731); assay: OT_ER_ERaERb_1440: Odyssey Thera (OT) 24-hour HEK293T Protein-Complementation Assay for Estrogen Receptor-alpha/-beta Homodimer (AID 2283356);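 note: heteromer of ER alpha and ER beta binding domains; hits raise reporter fluorescence and both agonists and antagonists give an increase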
In short: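 24 h exposure; HEK293T PCA cells with ERα/ERβ LBD fragments; signal rise in nuclear or whole-cell fluorescence over vehicle.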

[2] = target: rat Mineralocorticoid Receptor (MR), Nr3c2 (gene 25672) (UniProt P22199); assay: NVS_NR_rMR: NovaScreen (NVS) Nuclear Receptor Binding Assay for rat Mineralocorticoid Receptor (MR) (AID 2283355)
In short: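 Radioligand displacement, scintillation readout; tissue source adrenalectomized rat brain supernatant. Read 24 h post-dose. Screened in duplicate at 25 uM, DMSO negative control, controls on every plate; actives re-run in concentration series.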

[3] = target: Estrogen receptor beta (Homo sapiens) (UniProt Q92731); assay: OT_ER_ERbERb_0480: Odyssey Thera (OT) 8-hour HEK293T Protein-Complementation Assay for Estrogen Receptor-beta/-beta Homodimer (AID 2283357);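 note: active means signal gain over DMSO baseline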
In short: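 Homodimerization of ER-beta LBD measured by protein-fragment complementation in HEK293T; 8 h dosing; fixed, Draq5 counterstain; fluorescence intensity gain over DMSO baseline, positive fitting direction; laser scanning cytometry.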

[4] = target: Retinoic acid receptor alpha (Homo sapiens) (UniProt P10276); assay: NVS_NR_hRARa_Agonist: NovaScreen (NVS) Nuclear Receptor Binding Assay for human Retinoic Acid Alpha Receptor Agonism (RAR) (AID 2283361)
In short: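 TR-FRET signal, 2 h post-dosing; cell-free extracted protein; DMSO = baseline, positive fitting direction; 25 uM single-point duplicate, then concentration series for actives.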

[5] = target: human Thyroid Receptor Alpha (TRa), THRA (gene 7067) (UniProt P10827); assay: NVS_NR_hTRa_Antagonist: NovaScreen (NVS) Nuclear Receptor Binding Assay for human Thyroid Receptor Alpha Antagonism (TRa) (AID 2283362)
Description: NVS_NR_hTRa_Antagonist is a biochemical, single-readout assay that uses extracted gene-proteins in a cell-free assay. Measurements were taken 1 hour after chemical dosing in a 384-well plate.NVS_NR_hTRa_Antagonist is one of one assay component(s) measured or calculated from the NVS_NR_hTRa_Antagonist assay. It is designed to make measurements of enzyme-linked immunosorbent assay, a form of binding reporter, as detected with chemiluminescence signals by AlphaLISA immunoassay technology.Data from the assay component NVS_NR_hTRa_Antagonist was analyzed into 1 assay endpoint. This assay endpoint, NVS_NR_hTRa_Antagonist, was analyzed in the positive analysis fitting direction relative to DMSO as the negative control and baseline of activity. Using a type of binding reporter, loss-of-signal activity can be used to understand changes in the binding as they relate to the gene THRA. Furthermore, this assay endpoint can be referred to as a primary readout, because the performed assay has only produced 1 assay endpoint. To generalize the intended target to other relatable targets, this assay endpoint is annotated to the nuclear receptor intended target family, where the subfamily is non-steroidal.
(§1) Binding assays used specific radioligands (tritiated, iodinated) with non-radioactive competitive displacement ligands in agonist or antagonist protocols (as indicated) and various reference compounds and inhibitors to titrate specific binding to receptors and transporters. Most enzyme assays (CYPs, kinases, phosphatases, proteases, HDACs) used recombinant protein and specific substrates (fluorescence mostly, some colorimetric and radioactive) and inhibitors, followed by a biochemical separation of substrate and product. All assays for the biochemical HTS were initially run in duplicate at a single concentration (10 uM for CYP450 assays and 25 uM for all others). […] Each assay was run with positive and negative controls, and concurrent controls on every plate. The follow-up (secondary) screen tested active chemical-pairs in concentration series, as well as a few additional assays not tested in the primary screen, some selected negative inactives, and several cases re-run in the concentration series for confirmatory purposes.

[6] = target: Androgen Receptor/SRC-1 Co-activator, AR (gene 367) (UniProt P10275); assay: OT_AR_ARSRC1_0960: Odyssey Thera (OT) 16-hour HEK293T Protein-Complementation Assay for Androgen Receptor/SRC-1 Co-activator (AID 2283353);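 note: actives raise the signal above DMSO so potency reflects increased AR and SRC-1 complex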
In short: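 Endpoint is gain-of-signal N/C fluorescence ratio in the 488 nm channel versus DMSO, from at least 400 cells per image, measured 16 h post-dosing. Cells: HEK293T stably carrying split-Venus AR/SRC-1 complementation constructs.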

[7] = target: Androgen Receptor/SRC-1 Co-activator, AR (gene 367) (UniProt P10275); assay: OT_AR_ARSRC1_0480: Odyssey Thera (OT) 8-hour HEK293T Protein-Complementation Assay for Androgen Receptor/SRC-1 Co-activator (AID 2283354);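 note: hits raise the complementation signal above DMSO so AC50 marks enhancers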
In short: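 Split-Venus PCA, stable HEK293T, AR/SRC-1 fusions; 8 h exposure. Readout: 488nm N/C fluorescence ratio, ≥400 cells/image; fitted upward vs DMSO baseline.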

PGR (gene 5241) = PGR (gene 5241) (UniProt P06401); assay: NVS_NR_hPR: NovaScreen (NVS) Nuclear Receptor Binding Assay for human Progestron Receptor (PR) (AID 2283360);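 note: active means loss of bound radioligand signal versus DMSO baseline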
In short: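 Radioligand competition binding on receptor extracted from T47D cells, read by scintillation counting 18 h after dosing. Loss of signal versus DMSO; primary screen in duplicate at 25 uM, actives followed in concentration series.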

[8] = target: human Peroxisome Proliferator-activated Receptor alpha (PPARa), PPARA (gene 5465) (UniProt Q07869); assay: NVS_NR_hPPARa: NovaScreen (NVS) Nuclear Receptor Binding Assay for human Peroxisome Proliferator-activated Receptor alpha (PPARa) (AID 2283359);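 note: activity means loss of TR-FRET signal versus DMSO baseline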
In short: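 TR-FRET signal measured at 1 h post-dosing; loss-of-signal versus DMSO negative control taken as activity. Extracted gene-protein, cell-free format. Initial single-point duplicates at 25 uM, then concentration-response retests.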

[9] = target: Retinoic acid receptor alpha (Homo sapiens) (UniProt P10276); assay: NVS_NR_hRAR_Antagonist: NovaScreen (NVS) Nuclear Receptor Binding Assay for human Retinoic Acid Alpha Receptor Antagonism (RAR) (AID 2283358)
Description: NVS_NR_hRAR_Antagonist is a biochemical, single-readout assay that uses extracted gene-proteins in a cell-free assay. Measurements were taken 2 hours after chemical dosing in a 384-well plate.NVS_NR_hRAR_Antagonist is one of one assay component(s) measured or calculated from the NVS_NR_hRAR_Antagonist assay. It is designed to make measurements of fluorescent resonance energy transfer, a form of binding reporter, as detected with fluorescent resonance energy transfer signals by Time-Resolved Fluorescence Resonance Energy Transfer (TR-FRET) technology.Data from the assay component NVS_NR_hRAR_Antagonist was analyzed into 1 assay endpoint. This assay endpoint, NVS_NR_hRAR_Antagonist, was analyzed in the positive analysis fitting direction relative to DMSO as the negative control and baseline of activity. Using a type of binding reporter, loss-of-signal activity can be used to understand changes in the binding as they relate to the gene RARA. Furthermore, this assay endpoint can be referred to as a primary readout, because the performed assay has only produced 1 assay endpoint. To generalize the intended target to other relatable targets, this assay endpoint is annotated to the nuclear receptor intended target family, where the subfamily is non-steroidal.
as §1

Sequence of Estrogen receptor (Homo sapiens) + Estrogen receptor beta (Homo sapiens) (P03372 whole entry, looked up, the tested form may be a part): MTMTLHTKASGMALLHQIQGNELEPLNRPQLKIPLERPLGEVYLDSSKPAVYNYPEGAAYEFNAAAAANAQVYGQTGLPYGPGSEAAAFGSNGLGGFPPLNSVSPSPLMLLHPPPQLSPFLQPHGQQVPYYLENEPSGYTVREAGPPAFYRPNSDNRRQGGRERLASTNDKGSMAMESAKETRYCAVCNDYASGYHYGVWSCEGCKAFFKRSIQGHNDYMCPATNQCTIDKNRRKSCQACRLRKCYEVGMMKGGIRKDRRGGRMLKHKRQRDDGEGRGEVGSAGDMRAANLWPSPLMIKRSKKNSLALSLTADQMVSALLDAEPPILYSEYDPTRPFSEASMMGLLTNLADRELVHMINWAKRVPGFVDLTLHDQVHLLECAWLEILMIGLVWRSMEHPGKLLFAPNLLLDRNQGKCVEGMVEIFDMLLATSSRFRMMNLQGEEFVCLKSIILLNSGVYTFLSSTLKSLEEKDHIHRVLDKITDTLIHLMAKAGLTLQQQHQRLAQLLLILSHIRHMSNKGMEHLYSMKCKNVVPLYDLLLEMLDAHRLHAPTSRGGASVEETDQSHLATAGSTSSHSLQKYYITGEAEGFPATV
Sequence of Estrogen receptor (Homo sapiens) + Estrogen receptor beta (Homo sapiens) (Q92731 whole entry, looked up, the tested form may be a part): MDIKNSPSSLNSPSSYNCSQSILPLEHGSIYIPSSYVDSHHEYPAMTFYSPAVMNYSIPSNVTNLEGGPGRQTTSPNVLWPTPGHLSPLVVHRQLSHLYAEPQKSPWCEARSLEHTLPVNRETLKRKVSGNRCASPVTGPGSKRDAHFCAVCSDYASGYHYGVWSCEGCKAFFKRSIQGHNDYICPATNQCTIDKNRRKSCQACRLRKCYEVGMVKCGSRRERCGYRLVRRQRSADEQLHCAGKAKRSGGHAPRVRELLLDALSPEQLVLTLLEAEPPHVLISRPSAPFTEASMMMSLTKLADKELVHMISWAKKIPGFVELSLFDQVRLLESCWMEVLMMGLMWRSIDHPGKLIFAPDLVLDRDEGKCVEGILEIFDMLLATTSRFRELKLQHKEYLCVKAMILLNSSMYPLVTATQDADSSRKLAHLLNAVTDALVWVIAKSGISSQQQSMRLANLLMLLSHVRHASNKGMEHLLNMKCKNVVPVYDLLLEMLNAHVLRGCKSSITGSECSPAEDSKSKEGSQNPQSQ
Sequence of human Thyroid Receptor Alpha (TRa), THRA (gene 7067) (P10827 whole entry, looked up): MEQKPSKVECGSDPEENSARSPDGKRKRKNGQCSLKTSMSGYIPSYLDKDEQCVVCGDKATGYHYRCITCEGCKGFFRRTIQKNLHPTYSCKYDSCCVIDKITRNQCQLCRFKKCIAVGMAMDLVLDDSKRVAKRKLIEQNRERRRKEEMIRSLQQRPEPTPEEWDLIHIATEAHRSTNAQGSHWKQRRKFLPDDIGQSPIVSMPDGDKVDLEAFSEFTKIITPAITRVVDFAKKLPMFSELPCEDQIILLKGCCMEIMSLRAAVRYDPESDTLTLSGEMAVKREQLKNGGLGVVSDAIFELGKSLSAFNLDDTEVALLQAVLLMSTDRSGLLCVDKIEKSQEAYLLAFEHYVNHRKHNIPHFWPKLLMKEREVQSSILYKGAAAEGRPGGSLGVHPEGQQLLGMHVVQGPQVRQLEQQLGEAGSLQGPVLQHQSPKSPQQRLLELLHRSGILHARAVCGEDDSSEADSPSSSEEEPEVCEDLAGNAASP
Sequence of rat Mineralocorticoid Receptor (MR), Nr3c2 (gene 25672) (P22199 whole entry, looked up): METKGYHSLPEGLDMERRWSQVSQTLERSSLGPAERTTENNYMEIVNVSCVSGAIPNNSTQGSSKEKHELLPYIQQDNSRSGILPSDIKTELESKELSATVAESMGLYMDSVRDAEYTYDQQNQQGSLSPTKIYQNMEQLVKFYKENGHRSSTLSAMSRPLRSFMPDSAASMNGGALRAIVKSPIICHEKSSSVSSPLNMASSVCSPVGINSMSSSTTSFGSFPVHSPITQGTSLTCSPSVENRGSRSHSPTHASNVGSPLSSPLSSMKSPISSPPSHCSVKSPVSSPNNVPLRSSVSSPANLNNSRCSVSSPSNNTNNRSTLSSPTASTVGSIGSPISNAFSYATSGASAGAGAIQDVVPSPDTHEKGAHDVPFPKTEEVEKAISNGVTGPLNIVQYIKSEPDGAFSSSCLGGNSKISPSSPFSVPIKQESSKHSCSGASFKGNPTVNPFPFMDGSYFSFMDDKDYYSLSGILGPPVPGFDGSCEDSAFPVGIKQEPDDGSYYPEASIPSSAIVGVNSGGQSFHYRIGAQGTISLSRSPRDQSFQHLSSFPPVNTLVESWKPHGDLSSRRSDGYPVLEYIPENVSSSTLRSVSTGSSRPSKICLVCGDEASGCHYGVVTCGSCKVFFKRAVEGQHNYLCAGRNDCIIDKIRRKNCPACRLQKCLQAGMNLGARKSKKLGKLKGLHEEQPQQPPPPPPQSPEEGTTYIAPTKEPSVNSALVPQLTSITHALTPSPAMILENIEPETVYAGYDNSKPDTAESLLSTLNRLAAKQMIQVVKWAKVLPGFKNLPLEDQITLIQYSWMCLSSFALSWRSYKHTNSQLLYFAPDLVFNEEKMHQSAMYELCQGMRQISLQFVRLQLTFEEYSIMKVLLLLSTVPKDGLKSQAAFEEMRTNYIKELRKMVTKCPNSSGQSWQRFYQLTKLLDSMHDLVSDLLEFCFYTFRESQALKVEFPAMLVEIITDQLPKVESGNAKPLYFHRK
Sequence of Androgen Receptor/SRC-1 Co-activator, AR (gene 367) (P10275 whole entry, looked up, the tested form may be a part): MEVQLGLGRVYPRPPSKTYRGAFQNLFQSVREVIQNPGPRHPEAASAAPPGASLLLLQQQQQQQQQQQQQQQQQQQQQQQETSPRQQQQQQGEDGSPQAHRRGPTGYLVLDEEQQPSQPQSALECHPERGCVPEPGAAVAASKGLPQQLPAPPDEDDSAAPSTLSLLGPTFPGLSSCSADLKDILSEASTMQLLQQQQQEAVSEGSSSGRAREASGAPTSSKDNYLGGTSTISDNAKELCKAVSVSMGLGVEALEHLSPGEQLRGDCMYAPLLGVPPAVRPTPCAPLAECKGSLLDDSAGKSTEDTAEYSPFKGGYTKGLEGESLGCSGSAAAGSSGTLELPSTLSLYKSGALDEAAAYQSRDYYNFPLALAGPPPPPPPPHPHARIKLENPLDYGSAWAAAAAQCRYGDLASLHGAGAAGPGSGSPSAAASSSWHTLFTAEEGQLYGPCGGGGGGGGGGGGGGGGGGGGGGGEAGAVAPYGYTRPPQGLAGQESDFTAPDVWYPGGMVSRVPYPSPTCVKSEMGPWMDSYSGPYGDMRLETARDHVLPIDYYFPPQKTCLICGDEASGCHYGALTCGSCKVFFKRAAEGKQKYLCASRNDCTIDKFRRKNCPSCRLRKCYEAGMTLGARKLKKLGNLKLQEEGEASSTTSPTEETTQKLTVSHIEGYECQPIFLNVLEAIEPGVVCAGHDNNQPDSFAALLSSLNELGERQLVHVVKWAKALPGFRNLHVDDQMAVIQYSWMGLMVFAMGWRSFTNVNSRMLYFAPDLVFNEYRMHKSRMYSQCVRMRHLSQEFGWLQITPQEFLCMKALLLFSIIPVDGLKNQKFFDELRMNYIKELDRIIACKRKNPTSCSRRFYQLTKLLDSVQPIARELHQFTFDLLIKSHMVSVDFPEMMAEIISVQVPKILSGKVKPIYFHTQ
Sequence of PGR (gene 5241) (P06401 whole entry, looked up): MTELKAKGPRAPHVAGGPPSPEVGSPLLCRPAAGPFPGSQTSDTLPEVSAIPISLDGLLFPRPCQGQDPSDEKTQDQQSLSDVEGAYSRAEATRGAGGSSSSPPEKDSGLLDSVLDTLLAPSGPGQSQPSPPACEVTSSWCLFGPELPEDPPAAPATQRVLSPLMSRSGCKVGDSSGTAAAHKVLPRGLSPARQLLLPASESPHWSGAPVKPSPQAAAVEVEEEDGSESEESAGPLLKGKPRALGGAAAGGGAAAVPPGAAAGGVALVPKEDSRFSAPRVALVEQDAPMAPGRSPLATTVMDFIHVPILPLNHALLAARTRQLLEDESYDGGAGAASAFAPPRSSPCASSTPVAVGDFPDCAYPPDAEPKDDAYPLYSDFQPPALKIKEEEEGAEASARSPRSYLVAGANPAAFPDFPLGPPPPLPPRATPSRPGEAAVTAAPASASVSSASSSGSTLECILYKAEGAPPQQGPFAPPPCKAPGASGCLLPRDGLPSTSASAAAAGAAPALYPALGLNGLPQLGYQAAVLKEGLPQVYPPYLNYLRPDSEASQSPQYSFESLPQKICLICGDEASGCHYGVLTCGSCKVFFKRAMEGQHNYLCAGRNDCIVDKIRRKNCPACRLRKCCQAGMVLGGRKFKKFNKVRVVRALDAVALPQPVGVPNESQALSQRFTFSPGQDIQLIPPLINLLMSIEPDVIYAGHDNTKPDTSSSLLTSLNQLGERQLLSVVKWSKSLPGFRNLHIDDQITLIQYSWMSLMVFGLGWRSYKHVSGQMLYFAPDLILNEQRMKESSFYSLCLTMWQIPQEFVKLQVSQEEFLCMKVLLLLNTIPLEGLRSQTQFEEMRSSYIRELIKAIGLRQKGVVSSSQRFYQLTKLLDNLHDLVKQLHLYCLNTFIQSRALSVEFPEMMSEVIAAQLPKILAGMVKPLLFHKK
Sequence of human Peroxisome Proliferator-activated Receptor alpha (PPARa), PPARA (gene 5465) (Q07869 whole entry, looked up): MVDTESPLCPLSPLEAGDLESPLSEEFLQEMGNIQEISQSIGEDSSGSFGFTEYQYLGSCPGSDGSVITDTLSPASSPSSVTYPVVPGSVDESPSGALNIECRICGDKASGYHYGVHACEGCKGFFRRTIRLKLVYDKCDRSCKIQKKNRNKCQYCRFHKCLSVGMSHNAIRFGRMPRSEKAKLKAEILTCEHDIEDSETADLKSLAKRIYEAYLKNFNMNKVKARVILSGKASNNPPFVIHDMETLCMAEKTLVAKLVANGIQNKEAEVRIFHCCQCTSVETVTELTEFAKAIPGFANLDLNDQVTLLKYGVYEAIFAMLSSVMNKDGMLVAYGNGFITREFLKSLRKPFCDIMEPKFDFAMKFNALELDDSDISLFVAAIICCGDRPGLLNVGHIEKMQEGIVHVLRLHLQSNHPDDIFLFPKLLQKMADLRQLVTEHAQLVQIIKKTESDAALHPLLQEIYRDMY

## O=C1OC2(c3ccccc31)c1cc(Br)c(O)c(Br)c1Oc1c2cc(Br)c(O)c1Br
[1]
  AC50: 53.7 µM (active)

## C#C[C@]1(O)CC[C@H]2[C@@H]3CCC4=CC(=O)CC[C@@H]4[C@H]3CC[C@@]21C
[2]
  AC50: 500 nM (active)
[1]
  outcome: inactive
[3]
  AC50: 25.7 µM (active) and 31.6 µM (active) and 17.8 µM (active)
  outcome: inactive
[4]
  outcome: inactive
[5]
  outcome: inactive

## COCC(C)O (stereo not given)
[2]
  outcome: inactive

## O=c1c(-c2ccc(O)cc2)coc2cc(O)ccc12
[6]
  outcome: inactive
[7]
  outcome: inactive
[4]
  AC50: 1.06 µM (active) and 6.6 µM (active)
  outcome: inactive

## Oc1cc2ccccc2c2ccccc12
[6]
  AC50: 7.07 µM (active)
[7]
  AC50: 8.63 µM (active)
[1]
  outcome: inactive
[3]
  outcome: inactive
PGR (gene 5241)
  AC50: 11 µM (active)

## Cc1oc(-c2ccccc2)nc1CCOc1ccc(C[C@H](Nc2ccccc2C(=O)c2ccccc2)C(=O)O)cc1
[6]
  AC50: 45.4 µM (active)
[7]
  outcome: inactive
[1]
  outcome: inactive
[3]
  outcome: inactive

## C[C@@H]1C[C@H]2[C@@H]3CCC4=CC(=O)C=C[C@]4(C)[C@@]3(F)[C@@H](O)C[C@]2(C)[C@@]1(O)C(=O)COP(=O)(O)O
[2]
  AC50: 8.69 nM (active) and 2.18 nM (active) and 33.9 nM (active)
[1]
  outcome: inactive
[3]
  outcome: inactive

## CCCCC(CC)COC(=O)CCCCC(=O)OCc1ccccc1 (stereo not given)
[1]
  outcome: inactive
[3]
  outcome: inactive

## CC[C@H](c1ccc(O)cc1)[C@@H](CC)c1ccc(O)cc1
[6]
  AC50: 35.6 µM (active)
  outcome: inactive
[7]
  outcome: inactive
[1]
  AC50: 100 nM (active) [middle of 5 runs]
[8]
  outcome: inactive
PGR (gene 5241)
  AC50: 0.431 µM (active)

## CC(C)(C)CC(C)(C)c1ccc(O)c(-n2nc3ccccc3n2)c1
[1]
  outcome: inactive
[3]
  outcome: inactive

## CN1CCC[C@H]1c1cccnc1
[1]
  outcome: inactive
[3]
  outcome: inactive

## COCC(C)OCC(C)O (stereo not given)
[6]
  outcome: inactive
[7]
  outcome: inactive
[1]
  outcome: inactive

## CCC(=C(c1ccc(O)cc1)c1ccc(OCCN(C)C)cc1)c1ccccc1
[6]
  AC50: 19.8 µM (active) and 20.2 µM (active) and 19.2 µM (active)
  outcome: inactive
[7]
  AC50: 46.8 µM (active) and 46.2 µM (active) and 46.6 µM (active)
  outcome: inactive
[2]
  outcome: inactive
[8]
  outcome: inactive
PGR (gene 5241)
  AC50: 0.852 µM (active)
[5]
  outcome: inactive

## NC(=O)N1C(=O)C(C(=O)c2cc(Cl)cs2)c2cc(F)c(Cl)cc21 (stereo not given)
[6]
  outcome: inactive
[7]
  outcome: inactive
[1]
  outcome: inactive
[3]
  outcome: inactive
[8]
  outcome: inactive

## CC#C[C@]1(O)CC[C@H]2[C@@H]3CCC4=CC(=O)CCC4=C3[C@@H](c3ccc(N(C)C)cc3)C[C@@]21C
[2]
  AC50: 5210 nM (active)
[8]
  AC50: 41.9 µM (active)
  outcome: inactive
[5]
  AC50: 29.9 µM (active)
  outcome: inactive

## CCCCCCCCC(=O)O
[1]
  outcome: inactive

## Oc1cccc(O)c1
[1]
  AC50: 32.1 µM (active)
[3]
  outcome: inactive

## c1ccc2c(c1)ccc1ccccc12
[6]
  outcome: inactive
[7]
  outcome: inactive

## CC(=O)CC(C)(C)O
[6]
  outcome: inactive
[7]
  outcome: inactive
[1]
  outcome: inactive
[3]
  outcome: inactive

## CN(C)C=O
[1]
  outcome: inactive
[3]
  outcome: inactive

## OCCC(F)(F)C(F)(F)C(F)(F)C(F)(F)C(F)(F)C(F)(F)F
[1]
  outcome: inactive
[3]
  outcome: inactive

## OCCC(F)(F)C(F)(F)C(F)(F)C(F)(F)C(F)(F)C(F)(F)C(F)(F)C(F)(F)F
[6]
  outcome: inactive
[7]
  outcome: inactive
[1]
  outcome: inactive
[3]
  outcome: inactive

## N#C[C@@H]1CC(F)(F)CN1C(=O)CNC1CC2CCC(C1)N2c1ncccn1 (stereo not given in full)
[6]
  outcome: inactive
[7]
  outcome: inactive
[1]
  outcome: inactive
[3]
  outcome: inactive
[9]
  outcome: inactive

## O=C(O)c1ccccc1C(c1ccc(O)cc1)c1ccc(O)cc1
[6]
  outcome: inactive
[7]
  outcome: inactive
[1]
  outcome: inactive
[3]
  outcome: inactive

## COc1ccc([N+](=O)[O-])cc1N
[1]
  outcome: inactive
[3]
  outcome: inactive
